Assay results published in PubChem BioAssay AID1986 (Sanford-Burnham Center for Chemical Genomics, 2009).
Out of some 290,000 compounds screened, about 890 (0.31%) were called active. Rule as the data show it: active = inhibition mostly above about 52% (no sharp cut-off); inactive = mostly below about 76%. The full list was thinned out, with actives kept by preference.

Test: inhibitors of HIV fusion peptide binding, primary screen, biochemical, uHTS, fluorescence dequenching (AID 1986)
Conditions: cell-free peptide binding, 30 min, stronger effect = higher value
[1] = measured here: repeat confirmation average inhibition, at 18.6 µM

Row | Compound | inhibition (at 20 µM) | inhibition [1] [%]
1 | O=C1OC(c2cccs2)=N/C1=C\c1ccc(-c2cccc(Cl)c2)o1 | 55.7% (inactive) | 21.2
2 | COC(=O)[C@H](Cc1ccccc1)NC(=O)N1Cc2ccccc2C[C@H]1C(=O)OC | 1.3% (inactive) | –
3 | O=C(NCc1cc([N+](=O)[O-])ccc1O)c1cccc(NS(=O)(=O)c2ccccc2)c1 | 4% (inactive) | –
4 | O=C(Nc1cccc(Cl)c1)c1cc(N=Nc2ccc([N+](=O)[O-])cc2Cl)ccc1O | 52.8% (active) | –
5 | N#Cc1c(N)sc(=S)c2c1CCCC2 | 0% (inactive) | –
6 | O=C(N=Nc1c(O)[nH]c2ccccc12)c1ccc(CN2CCOCC2)cc1 | -1.7% (inactive) | –
7 | Cc1ccc(C)c(S(=O)(=O)Nc2ccc(C(=O)NCCCN3CCCC3=O)cc2)c1 | 0.7% (inactive) | –
8 | O=C(Nc1cccc(C(F)(F)F)c1)/C(=C/c1ccco1)NC(=O)c1cccs1 | 15.1% (inactive) | –
9 | Cc1cc2nc(/C(C#N)=C\c3ccc(-c4ccccc4C(=O)O)o3)[nH]c2cc1C | 135% (inactive) | –
10 | CCc1ccc(-n2cccc2/C=C2/C(=N)N3C(=NC2=O)SN=C3S(C)(=O)=O)cc1 | 74.8% (active) | –
11 | COc1cccc(/C=N/NC(=S)Nc2cccc(C(=O)O)c2)c1O | 7.9% (inactive) | –
12 | CCC(C)(C)NC(=O)CN(C(=O)C(=O)Nc1ccc2c(c1)OCCO2)N1CCOCC1 | 1.2% (inactive) | –
13 | NC(=S)N/N=C/c1ccccc1O | -1.4% (inactive) | –
14 | CCOC(=O)/C(C#N)=C/c1ccc(-c2ccsc2C(=O)OC)o1 | 61.4% (active) | –
15 | O=C(Nc1ccncc1)C1CC1c1ccccc1 (centres undefined) | -0.2% (inactive) | –
16 | CCCN(C(=O)CN1C(=O)NC2(CCCCCC2)C1=O)C1CCS(=O)(=O)C1 (centres undefined) | 0.3% (inactive) | –
17 | N#Cc1ccc(CSc2nnc(NC(=O)CN3C(=O)C4CC=CCC4C3=O)s2)cc1 (centres undefined) | 6.4% (inactive) | –
18 | COC(=O)c1ccc2c(c1)C(C)(C)C(/C=C/c1ccc(OC)c(OC)c1OC)=[N+]2C | 10.3% (inactive) | –
19 | Cc1c(C(=O)NC(c2ccccn2)C(F)(F)F)oc2c(F)cccc12 (centres undefined) | 0.9% (inactive) | –
20 | Cc1cccc(NC(=O)NC2CCCc3ccccc32)c1 (centres undefined) | -2.1% (inactive) | –
21 | O=C(Cn1c(=O)oc2cc(S(=O)(=O)N3CCCC3)ccc21)N1CCN(C2CCCCC2)CC1 | 0% (inactive) | –
22 | COC(=O)c1cc(=O)c2cccc(OC)c2[nH]1 | -2.4% (inactive) | –
23 | Clc1ccc(Cn2cc(/C=N/n3cnnc3)c3ccccc32)c(Cl)c1 | -3% (inactive) | –

Row | Compound | inhibition (at 20 µM) | inhibition [1] [%]
24 | Cc1cc(C)c(NC(=O)CSc2nc3ncc(Cl)cc3[nH]2)c(C)c1 | 2.2% (inactive) | –
25 | COc1cc2c(cc1OC)-c1cc3ccc4c(c3c[n+]1CC2)OCO4 | 120% (active) | 70.7
26 | COc1ccc(-c2csc(/C(C#N)=C\c3ccc(O)c([N+](=O)[O-])c3)n2)cc1OC | 62.9% (inactive) | 9.1
27 | O=C(O)c1ccccc1N/N=C/c1c(Sc2nnnn2-c2ccccc2)nc2ccccn2c1=O | 80.8% (active) | 54.8
28 | O=[N+]([O-])c1ccc(/C=C/C2=NN(c3ccccc3)C(c3ccco3)C2)o1 (centres undefined) | 18.7% (inactive) | –
29 | COc1nc2ccccc2nc1OC | 0.6% (inactive) | –
30 | CCCCc1nc2cc(C(=O)N3CCNC(=O)C3)ccc2o1 | 0.8% (inactive) | –
31 | N#C/C(=C\c1ccc(-c2ccc(F)cc2)o1)C(=O)Nc1nc(-c2cccs2)cs1 | 14.4% (inactive) | –
32 | CCN1/C(=C\C=C(C(C)=O)C(C)=O)Sc2ccccc21 | 148% (inactive) | –
33 | Clc1ccccc1OCCn1nnc2ccccc21 | -2% (inactive) | –
34 | O=C(O)c1cc(-c2ccco2)nn1-c1cccc(Cl)c1 | 74.3% (active) | –
35 | N#CC1=C(N)SC(N)=C(C#N)C1c1ccoc1 | 97.5% (active) | –
36 | Cc1ccc(S(=O)(=O)N(CC(=O)Nc2ccccc2C(=O)O)c2ccccc2C)cc1 | 9.7% (inactive) | –
37 | COC(=O)c1cc2c(C)c(C)c3ccccn3c-2c1C(=O)OC | -1.6% (inactive) | –
38 | COc1cc(/C=C2\N=C(c3ccccc3)OC2=O)ccc1OC(C)=O | 1.1% (inactive) | –
39 | CCN(CC)c1ccc(/C=C(/C#N)C(=O)NCc2ccccc2)o1 | 128% (inactive) | –
40 | N=c1c(S(=O)(=O)c2ccc(Cl)cc2)cc2c(=O)n3ccccc3nc2n1CCc1ccccc1 | 84.1% (active) | 74.9
41 | Cc1c(Br)c(=O)oc2c(Br)c(O)c(O)cc12 | 30.9% (inactive) | –
42 | COC(=O)c1ccc2c(c1)C(C)(C)C(/C=C/c1ccccc1O)=[N+]2C | 143% (inactive) | –
43 | Cc1c(Br)c(O)c(Br)c(O)c1/C=N/n1c(-c2ccccc2)n[nH]c1=S | 62.9% (inactive) | 47.6
44 | CN(C)c1cccc2c(C=C(C#N)C#N)ccc(N(C)C)c12 | 89.8% (active) | –
45 | COc1ccccc1N1C(=N)S/C(=C\c2ccc(-c3ccccc3C(=O)O)o2)C1=O | 54% (active) | –
46 | COC(=O)c1ccc(OCC2c3cc(OC)c(OC)cc3CCN2C(=O)c2ccco2)cc1 (centres undefined) | -1.1% (inactive) | –

Row | Compound | inhibition (at 20 µM) | inhibition [1] [%]
47 | CN(C)CCCN(C(=O)/C=C/c1cccs1)c1nc2c(F)cccc2s1 | 0.3% (inactive) | –
48 | COc1cc(C(=O)NCC(=O)N/N=C(/C)c2cccs2)cc(OC)c1OC | -1.2% (inactive) | –
49 | O=c1c(-c2ccccc2)coc2c(CN3CCCCC3)c(O)ccc12 | 0.2% (inactive) | –
50 | CCCCCC/C(C)=C1/SC(=S)NC1=O | 24.4% (inactive) | –
51 | COc1ccc(C(=O)NCc2nnc(SCC(=O)Nc3ccccc3F)o2)cc1 | -1.8% (inactive) | –
52 | CC(C)(C)/C(O)=C(/C#N)c1nc2ccccc2[nH]1 | -1.6% (inactive) | –
53 | COc1cc(NC(=O)C2CC(c3c(F)cccc3Cl)=NO2)cc(OC)c1OC (centres undefined) | 0% (inactive) | –
54 | COc1ccc(OC)c2[nH]c(=O)c(CCNC(=O)c3ccc(S(=O)(=O)N4CCCCC4)cc3)cc12 | -1.4% (inactive) | –
55 | Cc1c(C(=O)N(Cc2nccn2C)C(C)C)oc2c(F)cccc12 | -1% (inactive) | –
56 | O=C(NN=C1CCN(Cc2ccccc2)CC1)c1ccccc1O | 3.9% (inactive) | –
57 | CC1=C(C(=O)OCC2CCCO2)C(c2coc3ccc(Cl)cc3c2=O)C2=C(CCCC2=O)N1 (centres undefined) | -0.8% (inactive) | –
58 | Cc1c(C(=O)OCC(=O)N(C)c2ccccc2)oc2ccccc12 | 1.2% (inactive) | –
59 | O=C1/C(=C/c2ccncc2)SC(=S)N1N1CCOCC1 | -1.3% (inactive) | –
60 | CCN(CC)Cc1c(O)ccc2c(=O)c(-c3ccccc3)coc12 | -1.9% (inactive) | –
61 | Oc1c(/C=N/c2ccccn2)sc2ccccc12 | 6.4% (inactive) | –
62 | CCOc1ccc2nc(NC(=O)CSc3ccc(Cl)cc3)sc2c1 | -1.6% (inactive) | –
63 | CC(C)c1ccc2c(c1)c(SC(C)(C)C)c(CC(C)(C)C(=O)O)n2Cc1ccc(Cl)cc1 | 53.9% (active) | –
64 | Cc1ccc(C(=O)NN2C(=O)/C(=C/c3cn(C)c4ccccc34)SC2=S)cc1 | 86.9% (active) | 91.3
65 | COc1cc(-c2ccc(Nc3ccccc3C(=O)O)c(OC)c2)ccc1Nc1ccccc1C(=O)O | 61% (active) | –
66 | O=C(O)c1ccc(-n2c(/C=C/c3cccc([N+](=O)[O-])c3)nc3ccccc3c2=O)cc1 | 1.4% (inactive) | –
67 | O=C(O)/C=C\C(=O)Nc1ccccc1C(=O)NCc1ccccc1 | -0.8% (inactive) | –
68 | CC(C)(C)c1cc(C(=O)C[n+]2ccc(C(=O)NCCCO)cc2)cc(C(C)(C)C)c1O | -4% (inactive) | –
69 | CN(C)c1ccc(N=Nc2nc3ccccc3n2C)cc1 | -6% (inactive) | –

Row | Compound | inhibition (at 20 µM) | inhibition [1] [%]
70 | CCN1CC=C2C(C#N)=C(N)C(C#N)(C#N)[C@H](c3cccc(OC)c3OC)[C@H]2C1 | 61.5% (active) | –
71 | C[C@H]1c2cccc(O)c2C(O)=C2C(=O)[C@]3(O)C(O)=C(C(N)=O)C(=O)[C@@H](N(C)C)[C@@H]3[C@@H](O)[C@@H]21 | 16% (inactive) | –
72 | CCOC(=O)/C(=C/C1=CC(=C/N(C)C)/C(=O)O1)C(C)=O | 59.4% (active) | 65.4
73 | CCOc1ccccc1C(=O)NC1CCN(Cc2ccccc2)CC1 | -0.3% (inactive) | –
74 | CCOC(=O)/C(C#N)=C/c1ccc(N2CCN(C)CC2)cc1 | 7.2% (inactive) | –
75 | NC(=O)C1=C[C@H](c2ccc(C(F)(F)F)cc2)C[C@H](OCCCCO)O1 | -0.7% (inactive) | –
76 | CCN(CC)CCCNC(=O)CNC(=S)N(CCCN1CCOCC1)Cc1cccs1 | -0.5% (inactive) | –
77 | Oc1cccc2ccc(/C=C/c3ccccc3Br)nc12 | 0.6% (inactive) | –
78 | COC(=O)Cn1c2ccc(OC)cc2c2nc3ccccc3nc21 | 9.1% (inactive) | –
79 | CCOc1ccc(NC(=O)C2CSC(c3ccncc3)=N2)cc1 (centres undefined) | 1.2% (inactive) | –
80 | Cc1ccc(S(=O)(=O)c2cc3c(=O)n4ccccc4nc3n(CCc3ccccc3)c2=N)cc1 | 25% (inactive) | –
81 | CC1=NOC(=O)/C1=C/c1ccc(N(C)C)cc1 | -2.2% (inactive) | –
82 | Cc1ccccc1C(=O)NC1CCN(CC(=O)Nc2nccs2)CC1 | 2.2% (inactive) | –
83 | Cc1c(NC(=O)/C(=C/c2cccs2)c2cccs2)c(=O)n(-c2ccccc2)n1C | 6.2% (inactive) | –
84 | COc1ccc(CNC(=O)Cc2cn(C)c3ccccc23)c(OC)c1 | 0% (inactive) | –
85 | N#Cc1cccn1-c1nccs1 | -0.8% (inactive) | –
86 | Cc1onc(-c2ccccc2Cl)c1C(=O)Nc1ccc(Br)cc1 | -0.2% (inactive) | –
87 | O=Cc1ccc(-c2nc3ccccc3s2)o1 | 1.2% (inactive) | –
88 | CCN(CC)c1ccc(/C=C(\C#N)c2nc(-c3cccs3)c(NC(C)=O)s2)cc1 | 122% (active) | –
89 | O=C(CN1C(=O)NC2(CCCC2)C1=O)Nc1cccc(Cl)c1Cl | 0.8% (inactive) | –
90 | O=c1/c(=C\c2cccnc2)sc2nc3ccccc3n12 | -0.5% (inactive) | –
91 | CN(C)CCNc1oc(-c2ccccc2F)nc1C#N | 0.5% (inactive) | –
